From PubChem BioAssay (NCATS)
Results filed as inconclusive are left out. Active and inactive are the calls of the source. Calls come from the whole dose curve; as a rule, active = well fitted curve in the direction sought with a large enough effect; inconclusive = small, poorly fitted or top-dose-only effect, or another doubt; inactive = no such curve, though single readings can be large; an effect the other way counts as inactive or inconclusive.

Tests used:
[1] = qHTS for Inhibitors of Plasmodium falciparum (DD2) proliferation (AID 504314);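 note: parasite DNA measured by SYBR Green fluorescence after red cell lysis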
In short: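 Fluorescence read-out (ex 485/em 535 nm) of SYBR Green-stained parasite DNA quantifies intraerythrocytic growth. Cultures at 0.3% parasitemia and 2.5% hematocrit were treated for 72 h; data normalized to DMSO and 0.29 uM artemisinin wells.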

[2] = qHTS for Inhibitors of Plasmodium falciparum (GB4) proliferation (AID 504315); note: nearly all actives have a fitted effect of over 50% in size
In short: (§1)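 Erythrocytes infected with P. falciparum line (0.3% parasitemia, 2.5% hematocrit final) incubated with compounds 72 h at 37 °C, 5% CO2; SYBR Green lysis buffer added, fluorescence read next day. Normalized to 0.29 uM artemisinin and DMSO.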

[3] = qHTS for Inhibitors of Plasmodium falciparum (7G8) proliferation (AID 504316); note: nearly all actives have a fitted effect of over 65% in size; note: potency is the fitted concentration of half-maximal effect
In short: as §1

[4] = qHTS for Inhibitors of Plasmodium falciparum (HB3) proliferation (AID 504318); note: nearly all actives have a fitted effect of over 60% in size
In short: as §1

[5] = qHTS for Inhibitors of Plasmodium falciparum (CP250) proliferation (AID 504320)
In short: as §1

Measured: Potency

COC(=O)CCC(=O)OC1(C)C(=O)C2=CN(Cc3ccccc3)C(c3ccc(OC)cc3)=CC2=C(Br)C1=O (centres undefined)
inactive: all assays above

COC(=O)CCC(=O)OC1(C)C(=O)C2=CN(Cc3ccc4c(c3)OCO4)C(c3ccc(OC)cc3)=CC2=C(Br)C1=O (centres undefined)
inactive: all assays above

COC(=O)C1=C(C(=O)OC)[C@@H]2N(C)c3ccccc3[C@@]23C[C@@H](C(=O)OC)N(C(=O)COCc2ccccc2)C3=N1
inactive: all assays above

COC(=O)[C@H](Cc1ccccc1)NC(=O)O[C@@H]1C(=O)c2cc(OC)ccc2O[C@H]1c1cccc(OC)c1
inactive: all assays above

C[C@H]1Cc2c(COc3ccccc3)nc3c(c2CO1)CN(C(=O)NCCc1c[nH]c2ccccc12)CC3
inactive: all assays above

COc1ccc(C2=CC3=C(Br)C(=O)C(C)(OC(=O)c4cnc5ccccc5n4)C(=O)C3=CO2)cc1 (centres undefined)
inactive: all assays above

COC(=O)CCC(=O)OC1(C)C(=O)C2=CN(C3CC3)C(c3ccc(OC)cc3)=CC2=C(Br)C1=O (centres undefined)
inactive: all assays above

COC(=O)C1=C(C(=O)OC)[C@@H]2Nc3ccccc3[C@@]23C[C@@H](C(=O)OC)N(C(C)=O)C3=N1
inactive: all assays above

CC#CCN1c2ccccc2[C@]23C[C@@H](C(=O)OC)N=C2NC(C(=O)OC)=C(C(=O)OC)[C@H]13
inactive: all assays above

COc1ccc(-c2nc3c(c4c2C[C@H](c2ccccc2)OC4)CN(S(=O)(=O)c2ccc4c(c2)OCCN4C)CC3)c(C)c1
inactive: all assays above

COC(=O)CC1c2ccccc2C=C(C)N1C(=O)OC (centres undefined)
inactive: all assays above

CCCCC1=CC2=CC(=O)C(C)(OC(=O)CC)C(=O)C2=CN1Cc1ccc(OC)cc1 (centres undefined)
inactive: all assays above

COC(=O)CCCC1=CC2=CC(=O)C(C)(OC(=O)c3cccs3)C(=O)C2=CN1CCCCO (centres undefined)
inactive: all assays above

COC(=O)C1=C(C(=O)OC)[C@@H]2N(Cc3ccccc3)c3ccccc3[C@@]23C[C@@H](C(=O)OC)N(C(=O)C2CCC2)C3=N1
inactive: all assays above

COC(=O)CCCC1=CC2=CC(=O)C(C)(OC(=O)c3cccs3)C(=O)C2=CN1Cc1ccc2c(c1)OCO2 (centres undefined)
inactive: all assays above

CC(=O)Nc1ccc(S(=O)(=O)N2CCc3nc(COc4ccccc4)c4c(c3C2)CO[C@@H](C)C4)cc1
inactive: all assays above

COC(=O)C1=C(C(=O)OC)[C@@H]2N(C)c3ccccc3[C@@]23C[C@@H](C(=O)OC)N(S(=O)(=O)c2ccc(C#N)cc2)C3=N1
inactive: all assays above

COC(=O)C1=C(C(=O)OC)[C@@H]2Nc3ccccc3[C@@]23C[C@@H](C(=O)OC)N(C(=O)NC2CCCC2)C3=N1
inactive: all assays above

CC1(OC(=O)CCc2ccccc2)C(=O)C=C2C=C(c3ccc(C#N)cc3)N(C3CCCCC3)C=C2C1=O (centres undefined)
inactive: all assays above

CCN1C(=O)N[C@@H](c2cccc(C(F)(F)F)c2)[C@H](C(=O)OC)[C@H]1C
inactive: all assays above

C=CCOC(=O)N[C@@H](c1ccc(Br)cc1)C(C(C)=O)C(C)=O
inactive: all assays above

C=CCN1C=C2C(=O)C(C)(OC(=O)CCC(=O)OC)C(=O)C=C2C=C1C1CC1 (centres undefined)
inactive: all assays above

COC(=O)C1=C(C(=O)OC)[C@@H]2N(C)c3ccccc3[C@@]23C[C@@H](C(=O)OC)N(C(=O)C2CCC2)C3=N1
inactive: all assays above

COC/C=C/C1=CC2=CC(=O)C(C)(OC(=O)c3cnc4ccccc4n3)C(=O)C2=CN1CCN1CCOCC1 (centres undefined)
inactive: all assays above

CCOC(=O)CNC(=O)O[C@@H]1C(=O)c2cc(OC)ccc2O[C@H]1c1ccc(OC)c(Br)c1
inactive: all assays above

CC#CCN1c2ccccc2[C@]23C[C@@H](C(=O)OC)N(C(=O)COCc4ccccc4)C2=NC(C(=O)OC)=C(C(=O)OC)[C@H]13
inactive: all assays above

COC/C=C/C1=CC2=CC(=O)C(C)(OC(=O)c3cnc4ccccc4n3)C(=O)C2=CN1CC(C)C (centres undefined)
not listed: [4]
inactive: all other assays above

CC(=O)c1ccc([C@@H]2C=C[C@H](O)[C@@H](CO)O2)cc1
inactive: all assays above

COC(=O)CCC(=O)OC1(C)C(=O)C=C2C=C(C3CC3)N(CC(C)C)C=C2C1=O (centres undefined)
active: [3] 1510 nM
inactive: all other assays above

COC(=O)C1=C(C(=O)OC)[C@@H]2N(C)c3ccc(OC)cc3[C@@]23C[C@@H](C(=O)OC)N(C(=O)C2CCC2)C3=N1
inactive: all assays above

COC(=O)N[C@H](C(C(=O)OC)=C(C)NCc1ccccc1)c1cccc(F)c1
not listed: [4]
inactive: all other assays above

COC(=O)C1=C(C(=O)OC)[C@@H]2N(Cc3ccccc3)c3ccccc3[C@@]23C[C@@H](C(=O)OC)N(C(=O)c2ccco2)C3=N1
inactive: all assays above

CCCCC1=CC2=C(c3ccco3)C(=O)C(C)(OC(=O)c3ccc(OC)cc3)C(=O)C2=CN1CC(C)C (centres undefined)
inactive: all assays above

COc1ccc(N2C=C3C(=O)C(C)(OC(=O)CCc4ccccc4)C(=O)C=C3C=C2c2ccc(C#N)cc2)cc1 (centres undefined)
not listed: [4]
inactive: all other assays above

COC(=O)CCCC1=CC2=C(c3ccccc3)C(=O)C(C)(OC(=O)C3CCCC3)C(=O)C2=CN1CC1CC1 (centres undefined)
not listed: [4]
inactive: all other assays above

COC/C=C/C1=CC2=CC(=O)C(C)(OC(=O)c3cnc4ccccc4n3)C(=O)C2=CN1CC1CC1 (centres undefined)
not listed: [4]
inactive: all other assays above

CCCCC1=CC2=C(c3ccco3)C(=O)C(C)(OC(=O)c3ccc(OC)cc3)C(=O)C2=CN1C1CC1 (centres undefined)
not listed: [4]
inactive: all other assays above

COCCN1C(=O)N[C@@H](c2cccc(C(F)(F)F)c2)[C@@H](C(=O)OC)[C@H]1C
inactive: all assays above

CCOC(=O)CN1C(=O)N[C@@H](c2cccc(F)c2)C(C(C)=O)=C1C
inactive: all assays above

C=CCN1c2ccccc2[C@]23C[C@@H](C(=O)OC)N(C(=O)c4ccco4)C2=NC(C(=O)OC)=C(C(=O)OC)[C@H]13
not listed: [4]
inactive: all other assays above

COC(=O)N[C@@H](c1cccc(C)c1)[C@]1(C(C)=O)CCCC1=O
not listed: [4]
inactive: all other assays above

Fc1ccccc1-c1nc(-c2ccccc2)oc1NC1CCCCC1
not listed: [4]
inactive: all other assays above

C=CCOC(=O)N[C@H](C(C(=O)OC)=C(C)NCc1ccccc1)c1cccc(F)c1
not listed: [4]
inactive: all other assays above

COC(=O)C1=C(C)N(Cc2ccccc2)C(=O)N[C@H]1c1cccs1
not listed: [4]
inactive: all other assays above

COC(=O)C1=C(C(=O)OC)[C@@H]2N(C)c3ccc(OC)cc3[C@@]23C[C@@H](C(=O)OC)N(C(=O)c2ccc(Br)cc2)C3=N1
inactive: all assays above

C=C(C(C)=O)C(O)C=Cc1ccco1 (centres undefined)
inactive: all assays above
